A340 absorber = compound light absorbance at 340 nm, profiling panel, artefact control, biochemical, MLSMR library, data from PS, PMK, MK assays. compound absorbance at 340 nm, fold over control. fold change at 10 µM. AID 708, 2007. 65,000 tested, under 10 active;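 active = at 10 µM dose, initial 340 nm absorbance at least 2 fold that of control wells; inactive = change under 2 fold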;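 note: initial absorbance extrapolated from kinetic A340 decline of NADH oxidation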
Fluor 339 460 = intrinsic fluorescence of library compounds, ex339/em460 – biochemical, MLSMR library, data from DPM-DC assay, artefact control, profiling panel; 65,000 compounds, 5.5% hits; fluorescence fold increase at 10 µM; compound autofluorescence, ex339/em460 nm, NADH buffer; stronger effect = higher value; 1 = no-compound wells, NADH background;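 active = at 10 µM, mean starting fluorescence two-fold or more over control wells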;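 note: signal is the first read of a kinetic run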
DPM-DC inhibit = S. pneumoniae DPM-DC inhibitors, primary screen, biochemical, PK/LDH-coupled NADH fluorescence. diphosphomevalonate decarboxylase (Streptococcus pneumoniae D39). purified DPM-DC. calls only at 10 µM. 65,000 compounds, 0.49% hits;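 active = the 320 compounds with the highest percent inhibition in the single-dose primary screen, excluding strongly autofluorescent ones, cut at about 32% in these data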;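 note: kinetic rate of NADH fluorescence loss reporting ADP formed by the decarboxylase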
NADH coupling = inhibitors of PK/LDH coupling enzymes, profiling panel, artefact control, biochemical, MLSMR library | coupled PK/LDH NADH assays, four targets | IC50, µM (series often up to 10 µM) | 65,000 compounds, 0.02% hits | AID 774, 2007;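 active = single-dose screening hits from any of four coupled enzyme assays that gave an IC50 when retested across doses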;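 note: the DPM-DC format reads NADH fluorescence rather than 340 nm absorbance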
MK inhibit = S. pneumoniae MK inhibitors, primary screen, biochemical, PK/LDH-coupled NADH absorbance; mevalonate kinase [Streptococcus pneumoniae D39]; purified MK, PK/LDH-coupled NADH absorbance 340 nm; inhibition, % at 10 µM; 65,000 compounds, 0.48% hits; AID 555, 2006;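 active = ranked among the strongest by inhibition in the single 10 µM screen, a fixed top-ranked set picked for dose follow-up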
Spn PMK inh = S. pneumoniae PMK inhibitors, primary screen, biochemical, mevalonate pathway, pilot trial included. phosphomevalonate kinase (Streptococcus pneumoniae D39). inhibition, % at 10 µM. AID 539, 2006. 65,000 compounds, 0.49% hits. purified PMK, PK/LDH-coupled NADH absorbance 340 nm;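 active = top-ranked compounds by inhibition in the single 10 µM screen, taking a fixed number of the strongest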
Hits are given with their value; n = inactive; x = no result shown; + = active, no number. Sampled rows, rich in hits. Any-hit rate of the full collection: about 6.3%.

SMILES | A340 absorber | Fluor 339 460 | DPM-DC inhibit | NADH coupling | MK inhibit | Spn PMK inh
O=C1Nc2ccc(NS(=O)(=O)c3cccs3)c3cccc1c23 | n | n | n | n | n | n
COc1ccc2oc(=O)c(C(=O)N3CCN(C45CC6CC(CC(C6)C4)C5)CC3)cc2c1 | n | 3.7 | x | n | n | n
O=c1cc(-c2ccccc2)[nH]c2nc3ccccc3n12 | n | 2.5 | x | n | n | n
COc1ccc(-c2nnn(CCc3nn[nH]n3)n2)cc1OC | n | n | n | n | n | n
CCNC(=O)NC(=O)COC(=O)c1ccccc1SCC(=O)NC(=O)NCC | n | 2.13 | x | n | n | n
COCCCNC(=O)Cn1nnc(-c2ccc(NC(=O)c3ccc(F)cc3)cc2)n1 | n | n | n | n | n | n
COCCn1c(=NC(=O)CSC(C)=O)sc2cc(OC)ccc21 | n | n | n | n | n | n
Cn1c(CCc2ccccc2)nnc1SCC(=O)N1CCCC1 | n | n | n | n | n | n
O=C(NCCN1CCN(c2ccccc2F)CC1)c1cccn2c(=O)c3ccccc3nc12 | n | 3.1 | n | n | n | n
c1ccc(-c2cc3c(ccc4nonc43)nn2)cc1 | n | n | n | n | n | n
NC(=O)C1CCCN(Cc2ccc(Cl)cc2)C1 (stereo not given) | n | n | n | n | n | n
COc1cc(C2C(C#N)=C(N)Oc3cc(C)n(CCc4ccccc4)c(=O)c32)cc2c1OCO2 (stereo not given) | n | n | n | n | n | n
CC(=O)NCCc1cc2ccc(C)c(C)c2[nH]c1=O | n | n | n | n | n | n
O=C1CC(O)(C(F)F)Oc2ccc3ccccc3c21 (stereo not given) | n | 3.7 | x | n | n | n
Cc1c(CCC(=O)O)c(=O)oc2cc3occ(-c4ccc(F)cc4)c3cc12 | n | n | n | n | n | n
COC(=O)c1c(-c2ccc(F)cc2)noc1N | n | n | n | n | n | n
Cc1[nH]c2c(C)cccc2c(=O)c1Br | n | n | n | n | n | n
CN(C)C(=O)CSc1nnc([C@H](Cc2c[nH]c3ccccc23)NC(=O)OC(C)(C)C)o1 | n | n | n | n | n | n
COc1ccc2[nH]cc(C3N4CC5(C)CN3CC(C)(C4)C5=O)c2c1 (stereo not given) | n | n | n | n | 48 | n
Cn1nnnc1SCC(=O)Nc1ccccc1Cc1ccccc1 | n | n | n | n | n | n
COCc1cc(=O)n2c([nH]c3ccccc32)c1C#N | n | 4.84 | x | n | n | n
Cc1ccc(C(=O)Nc2c(C(=O)NCc3ccco3)cnn2-c2ccccc2)cc1 | n | n | n | n | n | n
CC(=O)c1cc2c(cc1NC(=O)c1ccc(-n3nc(C)cc3C)cc1)OCO2 | n | 2.1 | x | n | n | n
COc1ccc(CN2CCCC2C(=O)Nc2ccc(OC)c(OC)c2)cc1OC (stereo not given) | n | n | n | n | n | n
CCN1CCN(C(=O)c2cc3c(-c4ccc(Cl)cc4)nn(C)c3s2)CC1 | n | n | n | n | n | n
SMILES | A340 absorber | Fluor 339 460 | DPM-DC inhibit | NADH coupling | MK inhibit | Spn PMK inh
Cc1ccc(C2/C(=C(\O)c3c(C)nc4ccccn34)C(=O)C(=O)N2CCCN(C)C)o1 (stereo not given) | n | n | n | n | n | n
O=C1CSC(c2ccccn2)N1c1ccccc1 (stereo not given) | n | n | n | n | n | n
CC(C)n1c2ccccc2c2nc3ccccc3nc21 | n | 2.7 | n | n | n | n
CC(C)Cn1cc(C(=O)N2CCOCC2)c2c3ccccc3n(C)c2c1=O | n | 2.6 | n | n | n | n
Cc1cc(NC(=O)c2cc(C3CC3)on2)no1 | n | n | n | n | 57.0 | n
COc1ccc(CN2CCN(C(=O)c3ccco3)CC2)cc1OCc1ccccc1 | n | n | n | n | 52 | n
Cn1c(N)c(C(=O)CSc2nc3ccccc3n2-c2ccccc2)c(=O)n(C)c1=O | n | n | n | n | n | n
c1cc(-c2nc3cc(Oc4ccc5oc(-c6ccncc6)nc5c4)ccc3o2)ccn1 | n | 2.58 | n | n | n | n
COc1cc(CN2CC(C)OC(C)C2)cc(OC)c1 (stereo not given) | n | n | n | n | 45.0 | n
CCn1c2ccccc2c2cc(/C=N/n3cnnc3)ccc21 | n | 5 | x | n | n | n
CC1=C(C(=O)OCC2CCCO2)C(c2cccc(O)c2)NC(=O)N1 (stereo not given) | n | n | n | n | n | n
CCOC(=O)c1[nH]c2ccc(Br)cc2c1NC(=O)CCN1CCC(C(=O)OCC)CC1 | n | n | n | n | n | n
CCN(CC)c1ccc2cc(NC(=O)CCC(=O)O)c(=O)oc2c1 | n | 3 | x | n | n | n
Cc1ccc(S(=O)(=O)CCC(=O)OCC(=O)N2CC(=O)Nc3ccccc32)cc1 | n | n | n | n | n | n
COc1ccc(OC)c(-n2c(-c3cccc(O)c3)n[nH]c2=S)c1 | n | n | n | n | 66 | n
NC1C2CN(c3nc4c(cc3F)c(=O)c(C(=O)O)cn4-c3ccc(F)cc3F)CC12 (stereo not given) | n | 2.11 | n | n | n | n
CCOC(=O)c1cnn(-c2cc(C)nc3c(-c4ccccc4)cnn23)c1N | n | n | n | n | n | n
CCc1nc2oc3cc(OC)ccc3c(=O)c2c(=O)n1Cc1ccco1 | n | n | n | n | n | n
CCCCOCCCn1c(-c2ccco2)nc2nc3ccccc3nc21 | n | 4 | x | n | n | n
CCCC1C2CN(C(C)C)CC=C2C(C#N)=C(N)C1(C#N)C#N (stereo not given) | n | 4.01 | n | n | n | n
C=CCn1c(COc2ccccc2)nnc1SCC(=O)O | n | n | n | n | n | n
Cc1oc(-c2cc(Cl)ccc2Cl)cc1-c1nn2c(C)nnc2s1 | n | n | n | n | n | n
COc1ccc(CN2CCCC(C(=O)N3CCCC3)C2)cc1 (stereo not given) | n | n | n | n | n | n
CCOc1ccc(C(=O)Nc2nnc(C)s2)cc1OCC | n | n | n | n | n | n
O=C1NC(c2ccco2)Nc2ccccc21 (stereo not given) | n | 2.89 | x | n | n | n
SMILES | A340 absorber | Fluor 339 460 | DPM-DC inhibit | NADH coupling | MK inhibit | Spn PMK inh
CCc1c(C)sc(NC(=O)c2cc(-c3cc(OC)ccc3OC)on2)c1C#N | n | 5.06 | x | n | n | n
Cc1ccc(C2Nc3ccccc3C(=O)N2Cc2ccco2)cc1 (stereo not given) | n | 3.96 | x | n | n | n
CCOC(=O)Nc1nnc(-c2ccc(OC)c(OC)c2)s1 | n | 3.7 | x | n | n | n
CC1=C(C(=O)Nc2ccccn2)C(c2ccc(Br)cc2)n2ncnc2N1 (stereo not given) | n | n | n | n | x | n
CCCn1c(C)nc2c(c1=O)c1nc3ccccc3nc1n2CCC1=CCCCC1 | n | 3.76 | x | n | n | n
C[C@]12CC[C@@H]3c4ccc(OS(=O)(=O)O)cc4CC[C@H]3[C@@H]1CCC2=O | n | n | n | n | n | +
COc1ccc(-n2c(N)c(C(=O)NCc3ccco3)c3nc4ccccc4nc32)c(OC)c1 | n | 2.92 | x | n | n | n

Bioassay records from PubChem BioAssay.
